# Measurements as given in the supplement of paper PMC11482750.
# ± gives the standard deviation of the averaged measurements.
# Compound: C=CCN=C=S [allyl isothiocyanate]
# Assay: control-subtracted net OSN firing rate; higher = stronger neuronal activation
# Settings: odorant dilution (vol/vol): 1/100
# Procedure, shortened: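 Responses come from single sensillum recordings of palp or antennal olfactory sensory neurons in 1–5-day-old fed female Scaptomyza species or D. melanogaster wild-type, mutant or at1 empty-neuron lines with Or42a homologs. Stimuli were 1 s pulses of odorant at 1:100 vol/vol in mineral oil or dimethyl sulfoxide into 16 ml/min filtered air. Spikes from 0.2 s after onset, counted over 0.5 s, were background-subtracted, doubled, solvent-corrected and averaged over replicates.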
row,Target,control-subtracted net OSN firing rate [spikes/s]
1,Canton-S (D. melanogaster) ab6a,2.67 ± 5.9
2,Canton-S (D. melanogaster) ab9b,2.33 ± 17
3,Canton-S (D. melanogaster) at4a,-3 ± 7.5
4,Canton-S (D. melanogaster) at1,-0.286 ± 14
5,Canton-S (D. melanogaster) ab4a,83.1 ± 18
6,w1118 (D. melanogaster) pb1a,91.3 ± 46
7,TrpA1- (D. melanogaster) pb1a,152 ± 22
8,Canton-S (D. melanogaster) ab1b,15.3 ± 20
9,Canton-S (D. melanogaster) ab1c,-3.33 ± 11
10,Canton-S (D. melanogaster) ab6b,-5.33 ± 19
11,Canton-S (D. melanogaster) ai3b,3.67 ± 7.3
12,Canton-S (D. melanogaster) ab5b,-3.14 ± 11
13,Canton-S (D. melanogaster) ab5a,-2 ± 7.1
14,Canton-S (D. melanogaster) ab3b,-4.33 ± 7.5
15,Canton-S (D. melanogaster) ab7b,-5.14 ± 9.4
16,Canton-S (D. melanogaster) ab4b,-2.57 ± 3.2
17,Or42a- (D. melanogaster) pb1a,-2.5 ± 4

row,Target,control-subtracted net OSN firing rate [spikes/s]
1,Canton-S (D. melanogaster) ab3a,30 ± 16
2,Canton-S (D. melanogaster) ab10b,0.4 ± 5.7
3,Canton-S (D. melanogaster) ai3a,0.667 ± 6
4,Canton-S (D. melanogaster) ab8b,45.4 ± 36
5,Canton-S (D. melanogaster) at4c,1.33 ± 4.7
6,Canton-S (D. melanogaster) ab9a,41 ± 45
7,Canton-S (D. melanogaster) ab10a,8.8 ± 6.8
8,Canton-S (D. melanogaster) ab1a,-3.67 ± 15
9,Canton-S (D. melanogaster) at4b,-3 ± 6.5
10,Canton-S (D. melanogaster) ai2a,4 ± 7.8
11,Canton-S (D. melanogaster) ab7a,-8.86 ± 13
12,Canton-S (D. melanogaster) ai3c,6 ± 13
13,Canton-S (D. melanogaster) ab2b,-6 ± 4
14,Canton-S (D. melanogaster) ai2b,-1.14 ± 4.3
15,Canton-S (D. melanogaster) ab8a,31.1 ± 18
16,Canton-S (D. melanogaster) ab1d,-4.33 ± 9.1
17,Canton-S (D. melanogaster) ab2a,-1.33 ± 2.4
